Our source for the growth values is PubChem BioAssay (NCI).

The panel holds about 83,000 compounds, 20% with a hit somewhere; the sample as a whole holds those more often.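 Activity criterion: percent growth below 10, measured after cells in 96-well plates were exposed to a single compound concentration for 48 hours.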 Unmarked numbers belong to inactive results. Active and inactive are the calls of the source.

Holding throughout (test): NCI-60 one-dose screen, 48 h (100 = growth as untreated, 0 = no growth, -100 = all killed)
What all share (details): 10 µM unless noted

Assay [1] concerns NCI-H23 lung.
The test system of assay [2] is NCI-H226 lung.
The subject of assay [3] is NCI-H322M lung.
Assay [4] has as its system HOP-62 NSCLC.
Assay [5] relates to NCI-H460 lung.
Assay [6] concerns HOP-92 NSCLC.
Assay [7] concerns NCI-H522 lung.
In assay [8] the test system is A549/ATCC NSCLC.
Assay [9] concerns 786-0 renal.
For assay [10], the system named is COLO 205 colon.
In assay [11] the test system is DU-145 prostate.
In assay [12] the test system is K-562 leukemia.
Assay [13] deals with MALME-3M melanoma.
For assay [14], the system named is MDA-MB-231 breast.
Assay [15] relates to RXF 393 renal.
Assay [16] has as its system SF-268 CNS.
The test system of assay [17] is SF-295 CNS.
Assay [18] concerns SF-539 CNS.
The test system of assay [19] is UACC-257 melanoma.
In assay [20] the test system is M14 melanoma.

In the case of `Clc1cccc(Cl)c1/C=C/c1cc(/C=C/c2c(Cl)cccc2Cl)[nH]n1`, the growth was 43.6% in [1]; 30.6% in assay [2]; 38.2% in assay [3]; 49.7% in assay [4]; 11.4% in [5]; 102% in assay [6]. For the same compound, the growth in assay [7] was -9.35% (active); in assay [8], 38.7%; in assay [9] it was 23.1%; in assay [10], 17.7%; in [11], 17%; in assay [12] it was 12%. The growth was 60.1% in assay [13]; 13.1% in [14]; 6.46% (active) in assay [15]; 53.2% in assay [16]; 20.9% in assay [17]; -43.7% (active) in assay [18]. Further, the growth in [19] was 58.6%; in [20], 5.51% (active).
On to `O=C(NC(CSSCC(NC(=O)c1ccccc1)C(=O)O)C(=O)O)c1ccccc1` (stereo not given), for which the growth in [1] is 101%; in [2], 98.7%; in assay [3], 103%; in [4], 95.6%; in assay [5], 107%; in assay [6], 88.3%. Moreover, the growth in [7] was 92.4%; in assay [8], 104%; in assay [9], 105%; in assay [10], 114%; in assay [11], 114%; in [12] it was 96%. Besides, the growth in assay [13] is 109%; in assay [14], 110%; in assay [15] it was 116%; in assay [16] it was 99.4%; in assay [17] it was 106%; in assay [18] it was 102%. For the same compound, the growth was 102% in assay [19] and 98.9% in assay [20].
As to `N=C1C(c2nc(-c3ccc(Br)cc3)cs2)=C(O)CN1CC1CCCO1` (stereo not given), the growth in assay [1] was 88.8%; in assay [2], 103%; in assay [3], 103%; in [4] it was 18.5%; in assay [5], 60.2%; in assay [6], 69.6%. Moreover, the growth is 99.6% in assay [7]; 75.2% in [8]; 61.7% in assay [9]; 90.8% in assay [10]; 69.7% in [11]; 64.1% in assay [12]. Also, the growth is 112% in assay [13]; 90.9% in [14]; 83% in assay [15]; 87.9% in assay [16]; 91.5% in assay [17]; 81.4% in [18]. Besides, the growth in assay [19] is 84.3%; in [20] it was 91.5%.
With `Cc1ccc(-c2cc(-c3ccccc3C)[nH]c(=O)c2C#N)s1`, the growth in assay [1] is 92.4%; in assay [2], 93.1%; in assay [3], 79.1%; in [4] it was 90.4%; in assay [5], 98.7%; in assay [6], 54%. The growth in [7] was 87.5%; in assay [8] it was 87.9%; in assay [9], 78.8%; in assay [10], 117%; in [11], 104%; in assay [12], 85.6%. Also, the growth in [13] is 111%; in assay [14], 84.8%; in [15] it was 92%; in [16], 95.8%; in assay [17], 99.2%; in assay [18] it was 91.5%. Moreover, the results for the growth in assay [19] and in assay [20] were 107% and 109%, respectively.
Take `Cc1ccc(-n2c(-c3ccccc3)c(-c3ccccc3)c3c(SCC(=O)n4[nH]c(N)cc4=O)ncnc32)cc1`: the growth in assay [1] was 90.8%; in assay [2], 88.8%; in assay [3], 101%; in assay [4], 87.6%; in [5], 103%; in assay [6], 74.7%. In addition, the growth was 79.6% in assay [7]; 92.5% in assay [8]; 96.6% in assay [9]; 94.4% in assay [10]; 108% in [11]; 77.1% in assay [12]. In addition, the growth in assay [13] is 97.6%; in assay [14] it was 83.3%; in [15], 96.6%; in assay [16], 107%; in [17], 89.3%; in assay [18], 96%. In addition, the growth in assay [19] was 94.1%; in assay [20], 94.3%.
As for `COc1cc(C(=O)/C=C/c2c(C(F)(F)F)nc3sccn23)cc(OC)c1OC`, the growth is 1.76% (active) in assay [1]; 29.1% in [2]; 13.8% in assay [3]; 4.69% (active) in assay [4]; -72.1% (active) in assay [5]; 40.1% in [6]. Besides, the growth was -63.1% (active) in [7]; 11.3% in assay [8]; 3.07% (active) in assay [9]; -76.7% (active) in assay [10]; 10.7% in [11]; -16.1% (active) in assay [12]. The growth in [13] was 78.6%; in assay [14], 29.1%; in assay [15], -55.7% (active); in assay [16], 16.1%; in assay [17], -2.07% (active); in assay [18] it was -59.1% (active). Also, the growth in assay [19] was 13.4%; in assay [20] it was -39.2% (active).
On to `COC(=O)[C@]12CC[C@@H](C)[C@H](C)[C@@H]1C1=CC[C@@H]3[C@@]4(C)C(C=O)=C[C@@](C)(COC(C)=O)C4=CC[C@@]3(C)[C@]1(C)CC2`, for which the growth in [1] was 7.56% (active); in assay [2] it was 11.2%; in assay [3], 24.8%; in assay [4] it was -7.82% (active); in assay [5] it was -29.1% (active); in [6], -9.34% (active). The growth in assay [7] is -30.5% (active); in assay [8] it was 5.26% (active); in [9] it was -33.7% (active); in assay [10], -66.5% (active); in [11], -6.88% (active); in assay [12], 5.59% (active). Besides, the growth in assay [13] was -65.5% (active); in [14], -26.6% (active); in [15], -58.9% (active); in assay [16], -3.01% (active); in [17], 0.263% (active); in assay [18], -50.8% (active). Further, the growth in assay [19] was -41.3% (active); in assay [20], -48.4% (active).
